Experimental data from PubChem BioAssay AID1159580 (chemical genetic matrix, 2015).
The campaign covered roughly 5,500 compounds. About 2,000 (36%) were called active. About 18% were inconclusive and are not listed. No stated cut-off is given here; in the data, active means normalized growth mostly below about 0.91 (no sharp cut-off); inconclusive means no clear call, values can overlap the other calls; inactive means mostly above about 0.92. This is one part of the list.

Experiment: chemical genetic growth profiling, strain panel (AID 1159580);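 further: tested at 20 µM; growth read once vehicle control cultures reached saturation at 30 °C; 1 = growth at the plate median or of vehicle wells; lower values mean less growth of the strain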
Details: S. cerevisiae deletion strains, growth OD
[1] = locus YHR030C, strain SLT2, active compounds read low
[2] = locus YHR079C, strain IRE1, active compounds read low
[3] = locus YJL095W, strain BCK1, active compounds read low
[4] = locus YJR066W, strain TOR1, active compounds read low
[5] = locus YLR113W, strain HOG1, active compounds read low
[6] = locus YNL183C, strain NPR1, active compounds read low
[7] = locus YOR231W, strain MKK1, active compounds read low
[8] = locus YPL256C, strain CLN2, active compounds read low
[9] = locus YDL101C, strain DUN1, active compounds read low

Measured: normalized growth

C[n+]1ccccc1/C=N\O
inactive: [1] 0.981 | [2] 0.987 | [3] 0.996 | [4] 0.932 | [5] 0.997 | [6] 0.934 | [7] 1 | [8] 0.974

CN1C(=O)CN=C(c2ccccc2)c2ccccc21
inactive: locus YAL013W, strain DEP1, active compounds read low 1.01 | locus YBR229C, strain ROT2, active compounds read low 0.997 | locus YCL061C, strain MRC1, active compounds read low 0.999 | [9] 0.995 | locus YDR150W, strain NUM1, active compounds read low 0.86 | locus YEL061C, strain CIN8, active compounds read low 1 | locus YGR078C, strain PAC10, active compounds read low 1 | [1] 1.03 | locus YHR087W, strain rtc3, active compounds read low 0.995 | locus YJR043C, strain POL32, active compounds read low 1.01 | locus YJR075W, strain HOC1, active compounds read low 0.994 | locus YKL190W, strain CNB1, active compounds read low 1 | locus YLR039C, strain RIC1, active compounds read low 1.02 | locus YLR058C, strain SHM2 (second series), active compounds read low 1.01 | locus YLR085C, strain ARP6, active compounds read low 1.02 | locus YLR262C, strain YPT6, active compounds read low 1.01 | locus YML094W, strain GIM5, active compounds read low 1 | locus YMR219W, strain ESC1, active compounds read low 1 | locus YMR263W, strain SAP30, active compounds read low 0.981 | locus YMR307W, strain GAS1, active compounds read low 1.02 | locus YNL153C, strain GIM3, active compounds read low 1 | locus YNL298W, strain CLA4 (second series), active compounds read low 1.01 | locus YNL322C, strain KRE1, active compounds read low 0.991 | locus YNR030W, strain Alg12, active compounds read low 1.02 | locus YPL055C, strain LGE1, active compounds read low 0.854 | locus YPL241C, strain CIN2, active compounds read low 1.05 | locus YPR135W, strain CTF4, active compounds read low 0.979

Cc1cc(SCc2[nH]nc3oc(=O)cc(C)c23)c(Cl)cc1Cl
inactive: locus YAR019C, strain CDC15, active compounds read low 0.979 | locus YBL105C, strain PKC1, active compounds read low 0.993 | locus YBR135W, strain CKS1, active compounds read low 0.984 | locus YBR136W, strain MEC1, active compounds read low 0.987 | locus YBR160W, strain CDC28, active compounds read low 0.986 | locus YDL017W, strain CDC7, active compounds read low 0.988 | locus YDL028C, strain MPS1, active compounds read low 0.991 | [9] 0.989 | locus YDL108W, strain KIN28, active compounds read low 0.98 | locus YDL132W, strain cdc53, active compounds read low 0.987 | locus YDL214C, strain PRR2, active compounds read low 1.01 | locus YDR052C, strain DBF4, active compounds read low 0.981 | locus YDR054C, strain cdc34, active compounds read low 0.983 | locus YDR226W, strain ADK1, active compounds read low 0.972 | locus YDR477W, strain SNF1, active compounds read low 1.01 | locus YER123W, strain YCK3, active compounds read low 0.993 | locus YER133W, strain GLC7, active compounds read low 1.03 | locus YFL009W, strain cdc4, active compounds read low 0.984 | locus YFL029C, strain CAK1, active compounds read low 0.979 | locus YFR003C, strain YPI1, active compounds read low 0.994 | locus YFR019W, strain FAB1, active compounds read low 0.995 | locus YFR028C, strain CDC14, active compounds read low 0.99 | locus YGR040W, strain KSS1, active compounds read low 1.01 | locus YGR052W, strain FMP48, active compounds read low 1.03 | locus YGR092W, strain DBF2, active compounds read low 0.973 | [1] 1.1 | [2] 0.992 | locus YHR082C, strain KSP1, active compounds read low 1.13 | locus YHR205W, strain SCH9, active compounds read low 0.968 | locus YIL147C, strain SLN1, active compounds read low 0.979 | [3] 0.947 | locus YJL128C, strain PBS2, active compounds read low 0.933 | locus YJL157C, strain FAR1, active compounds read low 1 | locus YJR016C, strain ILV3, active compounds read low 0.994 | locus YJR066W, strain TOR1 (second series), active compounds read low 0.983 | [4] 1.05 | locus YKL048C, strain ELM1, active compounds read low 0.993 | locus YKL067W, strain YNK1, active compounds read low 1.01 | locus YKL101W, strain HSL1, active compounds read low 1.01 | locus YKL193C, strain SDS22, active compounds read low 0.982 | locus YKL203C, strain TOR2, active compounds read low 1.04 | [5] 1 | locus YLR133W, strain CKI1, active compounds read low 0.998 | locus YLR403W, strain SFP1, active compounds read low 0.996 | locus YML070W, strain DAK1, active compounds read low 1.02 | locus YMR001C, strain CDC5, active compounds read low 0.99 | locus YMR205C, strain PFK2 (second series), active compounds read low 1.03 | locus YMR277W, strain FCP1, active compounds read low 0.981 | locus YNL006W, strain LST8, active compounds read low 0.984 | locus YNL020C, strain ARK1, active compounds read low 0.981 | locus YNL161W, strain CBK1, active compounds read low 1.01 | [6] 1.05 | locus YNL207W, strain RIO2, active compounds read low 0.986 | locus YNL222W, strain SSU72, active compounds read low 0.979 | locus YNL307C, strain MCK1 (second series), active compounds read low 0.994 | locus YOL078W, strain AVO1, active compounds read low 0.998 | locus YOL136C, strain PFK27, active compounds read low 1.01 | locus YOR061W, strain CKA2, active compounds read low 0.973 | locus YOR119C, strain RIO1, active compounds read low 1.08 | [7] 0.985 | locus YOR329C, strain SCD5, active compounds read low 0.989 | locus YPL031C, strain PHO85, active compounds read low 0.988 | locus YPL153C, strain RAD53, active compounds read low 0.987 | locus YPL204W, strain HRR25, active compounds read low 0.97 | locus YPL209C, strain IPL1, active compounds read low 0.991 | [8] 1.08 | locus YPR025C, strain CCL1, active compounds read low 0.99 | locus YPR106W, strain ISR1, active compounds read low 1 | locus YPR111W, strain DBF20, active compounds read low 0.974 | strain NNK1, active compounds read low 0.985 | strain TSCII, active compounds read low 0.98
